Assay results: the antibiotic and cytotoxicity screens of Wong et al. (2023)
The whole screen tested about 39,000 compounds, of which about 3,300 (8.5%) were called active. This excerpt belongs to a sample that is enriched for actives.

System: HepG2
Experiment: cytotoxicity call (relative viability < 0.9)
Conditions: 10 µM

Compound	cytotoxicity call
COc1ccc(C(=O)Nc2cccc(CN3C(=O)[C@]4(O[C@H](CC(=O)N(CCO)Cc5ccccc5)[C@@H]([Si](C)(C)c5ccc(OC)cc5)[C@@H]4C)c4ccccc43)c2)cc1	active
Cc1ccc(S(=O)(=O)N(C)C[C@@H]2OCCCC[C@@H](C)Oc3ccc(NC(=O)Nc4ccc5c(c4)OCO5)cc3C(=O)N([C@@H](C)CO)C[C@@H]2C)cc1	inactive
COc1cc(N2CCC(N)CC2)ccc1Nc1ncc(Cl)c(-c2c[nH]c3ccccc23)n1	active
C[C@@H]1CN([C@@H](C)CO)C(=O)c2cc(NS(=O)(=O)c3cccs3)ccc2O[C@@H](C)CCCCO[C@H]1CN(C)C(=O)Nc1cccc2ccccc12	inactive
C/C(C[P+](c1ccccc1)(c1ccccc1)c1ccccc1)=N\NC(=O)CCCCCC(=O)Nc1ccccc1O	inactive
C[C@H]1CN([C@@H](C)CO)C(=O)c2cc(NS(=O)(=O)c3ccc(Cl)cc3)ccc2O[C@H]1CN(C)Cc1ccc(C(=O)Nc2ccccc2N)cc1	inactive
C[C@@H]1CCCCO[C@@H](CN(C)Cc2ccc(Cl)c(Cl)c2)[C@@H](C)CN([C@@H](C)CO)C(=O)c2cc(NC(=O)CCC(F)(F)F)ccc2O1	active
C[C@H]1CCCCO[C@H](CN(C)Cc2ccc(C(=O)Nc3ccccc3N)cc2)[C@@H](C)CN([C@@H](C)CO)C(=O)c2cc(N(C)C)ccc2O1	inactive
C[C@H](CO)N1C[C@H](C)[C@@H](CN(C)Cc2ccc(-c3ccccc3)cc2)Oc2c(NC(=O)Nc3ccc(F)cc3)cccc2C1=O	inactive
Cc1ccc(S(=O)(=O)Nc2ccc3c(c2)C(=O)N([C@H](C)CO)C[C@@H](C)[C@H](CN(C)C(=O)NC(C)C)O3)cc1	inactive
CN[C@@H]1[C@@H](C)O[C@@H](O[C@H]2[C@H](C)O[C@@H](O[C@@H]3/C(C)=C/C[C@@H]4C[C@@H](C[C@]5(C=C[C@H](C)[C@@H](C(C)C)O5)O4)OC(=O)[C@@H]4C=C(C)[C@@H](O)[C@H]5OC/C(=C\C=C\[C@@H]3C)[C@]54O)C[C@@H]2OC)C[C@H]1OC	active
C[C@@H]1CN([C@@H](C)CO)C(=O)c2cc(-c3ccncc3)cnc2O[C@@H]1CN(C)S(=O)(=O)c1ccc(F)cc1	inactive
Cc1noc(C)c1NC(=O)N(C)C[C@H]1OCCCC[C@@H](C)Oc2ccc(NC(=O)Nc3cccc4ccccc34)cc2C(=O)N([C@H](C)CO)C[C@@H]1C	inactive
OCc1cccc(Cn2cncn2)c1	inactive
Cc1ccc(S(=O)(=O)N(C)C[C@H]2Oc3ccc(NC(=O)Nc4cccc5ccccc45)cc3CC(=O)N([C@@H](C)CO)C[C@H]2C)cc1	inactive
CCNC(=O)c1coc(C)n1	inactive
C[C@H](CO)N1C[C@H](C)[C@H](CN(C)CC2CCCCC2)Oc2ccc(NC(=O)Nc3cccc4ccccc34)cc2CC1=O	inactive
Cc1noc(C)c1S(=O)(=O)N(C)C[C@@H]1OCCCC[C@H](C)Oc2ccc(NS(=O)(=O)c3cn(C)cn3)cc2C(=O)N([C@H](C)CO)C[C@@H]1C	inactive
CN(CC=CC#CC(C)(C)C)Cc1cccc2ccccc12.Cl	inactive
